# Records with an inconclusive call do not appear. A number with no mark means an inactive call. The call rests on the fitted dose curve; in most records, active means well fitted inhibition curve with a large enough effect in the repeat runs; inconclusive means weak or mixed curves, or effect the other way; inactive means no such curve, though single readings can be large or run the other way.
# Biological target: Nuclear receptor ROR-gamma (Homo sapiens) (UniProt P51449)
# Assay: qHTS assay to identify small molecule antagonists of the retinoid-related orphan receptor gamma (ROR-gamma) signaling pathway (AID 1159521; further: top concentration of the series differs between compounds; nearly all actives have a fitted effect of over 50% in size)
# Details: Tet-on RORgamma CHO cells, RORE-luciferase, 16 h; series mostly up to 92.4 µM; activity change, negative = inhibition: at the top concentration
# Text: U.S. Tox21 Program National Center for Advancing Translational Sciences [NCATS] NIH Chemical Genomics Center [NCGC] U.S. Environmental Protection Agency [EPA] National Institutes of Environmental Health Sciences [NIEHS] National Toxicology Program [NTP] U.S. Food and Drug Administration [FDA] Tox21 Assay Overview: Nuclear steroid hormone receptors are involved in many biological processes including inflammatory responses, cell proliferation, and apoptosis. Environmental factors or compounds disrupting these nuclear receptor pathways and gene expression may promote susceptibility to immunotoxicants and autoimmune diseases. One important group of these expression factors are the retinoid-related orphan receptors. To assess compounds that may interfere with the retinoid-related orphan receptor gamma (ROR-gamma) transcription factor, a cell-based luciferase assay was used. The CHO cell-based assay utilizes a TET-inducible ROR expression factor and ROR response element-LUC reporter gene. Reporter gene activity was induced using Doxycycline Hyclate and measured after 16 hr incubation. Tet-on ROR gamma CHO cells were used to screen against the Tox21 10K compound library for ROR gamma antagonists by quantification of decreased reporter gene activity in terms of decreased luminescence.
# Tox21 Assay Protocol Summary: Tet-on ROR gamma CHO cells were dispensed at 1,000 cells in 4 uL of culture medium per well into white wall/solid bottom 1536-well plates using a Multidrop Combi (Thermo Scientific, Waltham, MA) dispenser. Following incubation at 37 C and 5% CO2 for 4 hr, 23 nL of compounds dissolved in DMSO, positive controls or DMSO only were transferred by a Pintool station (Kalypsys, San Diego, CA) and after 2 hr incubation at 37 C, one ul of 1 uM (final concentration) of Doxycycline Hyclate was added to all the wells by using a Flying Reagent Dispenser (FRD) (Aurora Discovery, San Diego, CA). After 16 hr incubation at 37 C and 5% CO2, 5 uL of ONE-Glo reagent (Promega Corporation, Madison, WI) was added to each assay plate using FRD. After 30 min incubation at room temperature, luminescence was quantified on a ViewLux plate reader (Perkin Elmer, Waltham, MA).
# On the % scale 0 is the no-effect control and ±100 the full control effect.
row,SMILES,"activity change, negative = inhibition"
1,CCOC(=O)c1ncn2c1CN(C)C(=O)c1cc(F)ccc1-2,9.51% [at 42.5 µM]
2,NCCS,17.3% [at 42.5 µM]
3,BrCc1cccc(Oc2ccccc2)c1,8.62%
4,CCOc1cc([N+](=O)[O-])c(OCC)cc1N1CCOCC1,-15.1%
5,CCN(CC)CC(=O)Nc1c(C)cccc1C,7.61% [at 42.5 µM]
6,CCCCN,6.44% [at 42.5 µM]
7,CCOC(=O)/C=C/c1ccccc1,10.3%
8,COc1cc(C(=S)N2CCOCC2)cc(OC)c1OC,4.35% [at 42.5 µM]
9,CN=C(NC#N)Nc1ccc(C2=NNC(=O)CC2C)cc1 (stereo not given),13.7% [at 42.5 µM]
10,CN1C(C)(C)CCCC1(C)C,-4.89% [at 42.5 µM]
11,CC(C)(C)NC(N)=O,0.152%
12,CCCCCCCCSCC,1.66%
13,CCC(C)(CCC(C)C)C(=O)O (stereo not given),7.78%
14,Nc1ncnc(Nc2ccccc2)n1,47.8% [at 42.5 µM]
15,CC1=C(C(=O)O)N2C(=O)[C@@H](NC(=O)[C@H](N)c3ccc(O)cc3)[C@H]2SC1,31.2% [at 42.5 µM]
16,C=CC(OCC)OCC,-2.56%
17,O=C1c2ccccc2C(=O)c2cc(S(=O)(=O)O)ccc21,4.44%
18,Nc1ccc(S(=O)(=O)Nc2ccc(Cl)nn2)cc1,38.1% [at 42.5 µM]
19,Cc1cc(NC(=O)C2=C(O)c3ccccc3S(=O)(=O)N2C)no1,-2.01% [at 42.5 µM]
20,Oc1cn2c(n1)Nc1ccc(Cl)c(Cl)c1C2,0.185% [at 19 µM]

row,SMILES,"activity change, negative = inhibition"
1,Cc1ccc(S(=O)(=O)O)c(C)c1,-1.86%
2,CCC(CC)CO,-13.2%
3,CC(C)NCC(O)COc1ccc(COCCOC(C)C)cc1 (stereo not given),-1.98% [at 42.5 µM]
4,CC(C)C(=O)OCc1cccc(OC(=O)[C@@H]2N3C(=O)[C@@H](NC(=O)Cc4ccccc4)[C@H]3SC2(C)C)c1,71% [at 42.5 µM]
5,OCCCCC(O)CO (stereo not given),1.12%
6,CCCCCCCCC1CCC(=O)O1 (stereo not given),183%
7,O=C1c2cccc3c2[C@H](CCC3)CN1[C@@H]1CN2CCC1CC2,17.2% [at 42.5 µM]
8,O=Cc1ccc(Cl)c(Cl)c1,-19.4%
9,C=Cc1ccccn1,2.86%
10,C[C@@H]1O[C@@H](O[C@@H]2[C@@H](O)[C@H](OCCc3ccc(O)c(O)c3)O[C@H](CO[C@@H]3O[C@H](CO)[C@@H](O)[C@H](O)[C@H]3O)[C@H]2OC(=O)/C=C/c2ccc(O)c(O)c2)[C@H](O)[C@H](O)[C@H]1O,13.6%
11,CCCCOCCOC(=O)COc1nc(Cl)c(Cl)cc1Cl,13.5%
12,Cc1cc2cc3c(C)cc(=O)oc3c(C)c2o1,55.1% [at 42.5 µM]
13,O=C(O)C(=O)Cc1ccccc1,-23.7%
14,C[Si](C)(C)C,24.2%
15,CCCCNC1CC(C)(C)NC(C)(C)C1,-18.5%
16,COc1cc2c(cc1OC)C(=O)CC2,55.4% [at 42.5 µM]
17,Brc1ccc(-c2ccccc2)cc1,-9.63%
18,OC[C@H](Cc1cccc(O)c1)[C@H](CO)Cc1cccc(O)c1,-2.64%
19,C[C@H](N)[C@H](O)c1cccc(O)c1,43.3% [at 42.5 µM]
20,O=C(O)Cc1cn(-c2ccccc2)nc1-c1ccc(Cl)cc1,-25.7% [at 42.5 µM]
